Source: ChEMBL document CHEMBL3988442, “University of Dundee, Small-Polar-MMV Screening Library” (2021)
The whole screen tested about 69,000 compounds, of which about 420 (0.61%) showed an effect of 50% or more. The list comes from a sample in which strong results are over-represented; it also holds similar structures and randomly drawn compounds.

Target: T1, Histidine--tRNA ligase (Leishmania infantum) (UniProt A4I591)
T1 sequence (whole entry): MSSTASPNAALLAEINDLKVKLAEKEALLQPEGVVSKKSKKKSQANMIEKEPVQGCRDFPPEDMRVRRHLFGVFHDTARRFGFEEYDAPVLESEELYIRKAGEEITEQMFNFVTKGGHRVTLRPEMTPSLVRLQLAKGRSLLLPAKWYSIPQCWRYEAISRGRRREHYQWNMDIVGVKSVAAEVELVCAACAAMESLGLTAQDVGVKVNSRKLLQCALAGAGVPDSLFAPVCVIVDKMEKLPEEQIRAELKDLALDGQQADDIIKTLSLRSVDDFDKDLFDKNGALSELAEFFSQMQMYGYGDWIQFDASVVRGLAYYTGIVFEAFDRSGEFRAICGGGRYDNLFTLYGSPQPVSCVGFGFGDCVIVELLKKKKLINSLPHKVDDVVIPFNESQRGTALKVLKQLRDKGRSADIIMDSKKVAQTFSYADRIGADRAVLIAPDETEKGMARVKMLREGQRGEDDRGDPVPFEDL
Experiment: Leishmania infantum Histidine tRNA synthetase (LdHisRS)
Type: functional
Set-up: scale not given: in the data most compounds retested in dose-response had high values
Details: 30 µM

Structure (SMILES) | Percent Effect
O=C(Nc1cccc2ccccc12)N1CCC(N2CCSCC2)CC1 | 18.3%
Cc1cccc(CO[C@@H]2C[C@H]3CN(C(=O)c4cnccn4)CCN3C2)n1 | 12.3%
c1cncc(NCCNC2CSCCSC2)c1 | 74.3%
Cc1ccc(N(C)[C@@H]2CC[C@@H]3CN(C(=O)CC4CCOCC4)C[C@@H]32)nn1 | 12.8%
CC(C)(C)c1ccc(OCC(=O)O)c(CN2C[C@H]3C[C@H](O)C[C@H]3C2)c1 | 14.5%
Cc1nccc(-c2cccc(NCC(=O)N3CCc4sccc4C3)c2)n1 | 50%
Cc1nc(-c2cc(Cl)c3c(c2)CC(CN)O3)c[nH]1 (stereo not given) | 40.5%
CS(=O)(=O)CCOCCNc1cncc(Br)c1 | 53.2%
c1ccc(-c2nnc(CN3C[C@@H]4CC[C@H](C3)N(CC3CCC3)C4)o2)cc1 | 21.3%
c1cnc(N2CCO[C@H]3[C@H](OCc4cccnc4)CC[C@@H]32)nc1 | -9.73%
Cc1cccc(C(=O)N2CCN(S(C)(=O)=O)[C@@H]3CS(=O)(=O)C[C@@H]32)n1 | -2.67%
Cn1cc(NC(=O)N2CCC(CN3CCCC3)CC2)ccc1=O | 6.38%
CS(=O)(=O)N[C@H]1COC[C@@H]2CN(Cc3ccco3)C[C@@H]21 | -1.39%
COc1ccccc1CN1C(=O)O[C@@H]2CN(C(C)C)C[C@@H]21 | 3.33%
O=C(NCc1cccs1)[C@]12COC[C@H]1CN(c1ncccn1)C2 | 5.26%
CC(C)C(=O)N1CCN(C(=O)c2cc(Cl)no2)[C@H]2CS(=O)(=O)C[C@H]21 | 1.61%
CC(C)CC(=O)N1C[C@@H]2CCN(c3ncccn3)C[C@@H]2C1 | 17.1%
CN(CCOc1ccccc1)C(=O)Nc1cccn(C)c1=O | 112%
COC[C@]12COC[C@H]1CN(Cc1cc(OC)cc(OC)c1)C2 | 4.51%
CC(C)n1nc2c(cc1=O)CN(c1nc3ccccc3s1)CC2 | 18.2%
Cc1nnc(NCc2ccccc2S(=O)(=O)N(C)C)c(C#N)c1C | 22%
c1ccc2sc(N3CCN(c4ncnc5c4CCC5)CC3)nc2c1 | 14.3%

Structure (SMILES) | Percent Effect
CC(C)n1nc2c(cc1=O)CN(Cc1nnc(C3CC3)o1)CC2 | 24.5%
Fc1cnc(N2CCC3(CC2)CC(OCc2cccnc2)CO3)nc1 (stereo not given) | 8.77%
COc1ccccc1C1(CNCc2ccc(C#N)cc2)CCOCC1 | 60.4%
COC[C@@H]1CC[C@H]2[C@H](CCN2S(=O)(=O)c2ccc(C)cc2)O1 | 2.65%
COc1ccc(C(C)C)cc1C1CC(=O)NCc2nc(N(C)C)sc21 (stereo not given) | 31.2%
CN(C(=O)c1ccccn1)c1nnc(C2CCOC2)s1 (stereo not given) | 5.59%
CN(C)CCO[C@H]1CN(C(=O)c2cccs2)[C@@H]2COC[C@H]12 | 10.9%
Cc1nnc(NCc2ccccc2F)c(C#N)c1C | 49.5%
COCCN1C[C@H]2CC[C@@H]1CN(Cc1cc(=O)c3cc(C)ccc3[nH]1)C2 | 40.6%
Cc1ccc(C)c(OC(C)C(=O)Nc2cccnc2)c1 (stereo not given) | 0%
O=C(Nc1c(N2CCCC2)cccc1N1CCCC1)c1ccccn1 | 84.6%
CCS(=O)(=O)N1Cc2c(Cn3ccnc3)nn(C)c2C1 | 11.1%
c1cc(-c2ccc3c(c2)CCC32CCN(c3nncs3)CC2)co1 | 75.8%
CN(C)CCn1c(=O)oc2ccc(NC(=O)CC(C)(C)C)cc21 | 37.9%
NCc1ccnc(Oc2ccc(F)cc2)c1 | 30.1%
COc1ccc(N2CCC(N3CCOC(C(F)(F)F)C3)CC2)cc1 (stereo not given) | 14.3%
Cc1cc(N2CCC(O)CC2)nc(C)n1 | 13.7%
CCCn1cc(NC(=O)c2ccncc2)ccc1=O | 104%
Cc1cc(N2CCC(Cc3ccccc3)CC2)ncn1 | 21.4%
CCN1CC[C@@]2(C(=O)N(C)C)CCN(C(=O)NC(C)C)CC[C@@H]12 | 15.5%
CCCC(=O)N1CC[C@@H]2[C@H](CC1)N(Cc1cccnc1)CCS2(=O)=O | 17.3%
CC(C)NC(=O)N1CCCCC1c1nnc2n1CCNC2 (stereo not given) | 30.3%

Structure (SMILES) | Percent Effect
c1cnc(N2C[C@H]3CCN(CCN4CCCC4)C[C@H]3C2)cn1 | 25.7%
Cc1cc2nc(SCC(=O)N3CCCCC3)n(C)c(=O)c2[nH]1 | 10.5%
CCCn1nc2c(cc1=O)CN(Cc1ccccn1)CC2 | 75.8%
COc1cccc(CNCc2ccnc(N3CCOCC3)c2)c1OC | 7.14%
CC1=C(C#N)C(=O)NC(=O)/C1=C\c1c(C)nn(-c2ccc(Cl)cc2)c1O | 51.5%
COc1ccc(CNCCC(=O)N2CCc3sccc3C2)cc1O | 26.9%
CN(CCCc1ccccc1)C(=O)c1ccccc1NCC(=O)O | 16.9%
Cc1ccc(S(=O)(=O)N[C@H](CO)C(C)C)cc1N(C)C | 53%
Cc1nc(CO[C@H]2CN(C(=O)c3cccn3C)[C@@H]3COC[C@H]23)cs1 | -6%
CC(C)=CCN1CCN(Cc2nccn2C)[C@H]2CS(=O)(=O)C[C@H]21 | 11.2%
COc1ccc(CN2C[C@@H]3COC[C@H](N4CCN(C)CC4)[C@@H]3C2)cc1 | 1%
NCC1Cc2cc(-c3cnccn3)cc(Cl)c2O1 (stereo not given) | 11%
Cc1ccc(N2CC3(CCN(c4nccs4)C3)C2)nn1 | 9.52%
CC(=O)N(Cc1noc(C)n1)C1CCN(Cc2ccc(C#N)cc2)C1 (stereo not given) | 17.1%
Nc1cc(N2CCCC(COc3ccc(F)cc3)C2)ncn1 (stereo not given) | 28.9%
Cc1ccnc(C(=O)N2C[C@@H]3CN(S(C)(=O)=O)CCO[C@@H]3C2)c1 | 8.77%
CN1CCCN(C(=O)c2nc3c(s2)CCCN3CC2CC2)CC1 | 48%
Cn1cnc(S(=O)(=O)N2CCO[C@H]3[C@@H](OCC4CC4)CC[C@@H]32)c1 | -5.26%
CN(CCCOc1ccccc1Cl)C(=O)CN1CCCCCC1=O | 21.2%
C1CC(CN2C[C@H]3CC[C@@H]2CN(Cc2noc(C4CCCC4)n2)C3)C1 | 8.51%
Cn1cc(-c2c(C#N)c(N)nc3c2CCc2[nH]ccc2-3)cn1 | 97.4%
O=C(c1ccccn1)N1CC[C@H]2[C@H]1CCN2S(=O)(=O)C1CC1 | 14%

Structure (SMILES) | Percent Effect
CC1=C(C#N)C(=O)N(C)C(=O)/C1=C\C1=Cc2ccccc2OC1 | 92.1%
COc1ccc(C(C)=O)cc1CN1CCn2cccc2C1C (stereo not given) | 52.7%
CN1CCN(C(=O)[C@H]2CC[C@@H]3[C@@H](CCN3Cc3nccs3)O2)CC1 | -10.1%
COc1ccc(F)c(F)c1CN1CC(=O)N(c2ccccc2C)CC1C (stereo not given) | 53%
CN(C)CC(=O)N1CCc2sc(C(=O)N3CCOCC3)cc21 | 15.8%
CC(=O)N1CC[C@H]2CC(=O)N(CCc3c[nH]cn3)CC[C@H]2C1 | 9.46%
Cc1ccc(C(=O)N2C[C@H]3CCC[C@@]3(COc3ccccn3)C2)nc1 | 16.4%
Cc1cccc(CN2C(=O)CO[C@@H]3CN(Cc4cnn(C)c4)C[C@H]32)c1 | 23.1%
CN1CCN(Cc2cnn(-c3ccccc3Cl)c2)[C@H]2CS(=O)(=O)C[C@H]21 | 5.71%
O=C(c1ccccc1)N1CC[C@H]2C[C@@H](c3nnc(C4CC4)o3)O[C@@H]2C1 | 13.6%
Cc1ccc(N2CCC3(CC2)COCCN(c2nccs2)C3)nn1 | 58.5%
O=C([C@H]1CCS(=O)(=O)[C@@H]2CN(CCc3ccccc3)C[C@H]12)N1CCCC1 | 17.6%
CCCS(=O)(=O)N1C[C@@H](c2nc(C)no2)C[C@H]2OCC[C@H]21 | 11.7%
COCCN1CCC2(CC1)CN(CCn1cccn1)C(=O)CO2 | 16.2%
CNc1cc2c(nn1)CCN(C(=O)c1coc(Br)c1)C2 | 52.2%
CCS(=O)(=O)NC[C@]12COC[C@H]1CN(CCc1ccccc1)C2 | 2.63%
CC(C)(C)c1cc(NC(=O)CN2CCn3c(nnc3C3CC3)C2)on1 | 1.79%
Cc1ccc(C)c(OC(C)C(=O)NCc2cccnc2)c1 (stereo not given) | 0%
CC(C)(C)c1nc2cc(NC(=O)Cn3ccc(=O)[nH]c3=O)ccc2o1 | 14%
COCCN1CCCn2cnc(CNC3CCCC3)c2C1 | 77.8%
O=C(Cc1ccsc1)N1C[C@H]2CCC[C@@]2(COCc2ccccn2)C1 | 7.92%
CN(C)c1nccc(NCc2cc(-c3ccco3)n[nH]2)n1 | 34.3%

Structure (SMILES) | Percent Effect
CN(C)C(=O)c1nc2c(s1)CCCN2Cc1ccccc1 | -245%
c1ccc(Cn2ccnc2CNCC2CCCN2c2cccnn2)cc1 (stereo not given) | 5.36%
O=C(CN1CCc2cncnc2C1)NCCOc1cccc(Cl)c1 | 18.4%
Cc1ccc(-c2ncc(C(=O)N3CCCN4CCC[C@H]4C3)c(O)n2)cc1 | 11%
CCO[C@H]1CC[C@H]2[C@@H]1OCCN2C(=O)COc1ccccc1 | 19.1%
COc1ccc(-n2cc(CNC(=O)c3cc[nH]n3)nn2)cc1 | 31.2%
CC(=O)N1CCN(C(=O)CNc2ccc3ncsc3c2)CC1 | 58.8%
CCC[C@@H]1CN(C(=O)c2ccccc2-c2ccccc2)C[C@H]1N(C)C | 8.57%
O=C(c1ccco1)N1C[C@H]2CCCN(Cc3ccc(F)cc3)[C@H]2C1 | 10.9%
CC(Nc1nc(-c2ccncc2)nc2c1CCNC2)c1ccccc1 (stereo not given) | 54.1%
CN(C)CC(=O)N1CCCC1c1ccccn1 (stereo not given) | 8.63%
Cn1cc(C(=O)N2CCCC2c2ccc3c(c2)OCO3)ccc1=O (stereo not given) | 12.1%
CC(C)c1nc(CN2CCCCC2)cs1 | 0%
O=C([C@@H]1COC[C@H]2CN(c3ccncn3)C[C@H]21)N1CCCC1 | 19.3%
NC(=O)CN1CCN(CC2CC2)c2ccccc21 | 56.2%
COc1ccccc1N1CCN(c2nc(N)nc3[nH]cnc23)CC1 | 21.7%
Cc1ccc(C(=O)N2CCO[C@H]3[C@H](OCc4ccccn4)CC[C@@H]32)o1 | 19.3%
Cc1noc(C)c1C(=O)N1CCC(Nc2cccnn2)CC1 | 60.5%
Cc1noc(CN2C[C@H]3CC[C@@H]2CN(C2Cc4ccccc4C2)C3)n1 | 20.4%
Cn1ccnc1CN1CCCC(Cc2ccnc3ccncc23)CC1 (stereo not given) | 43.3%
O=C(NCc1ccco1)[C@H]1CC[C@@H]2[C@@H](CCN2Cc2nccs2)O1 | 31.5%
CCc1cc(N2CCS(=O)(=O)CC2)n2nc(C)c(C)c2n1 | 13.3%
